Results filed as inconclusive are left out. A call without a number means that no potency is given here. Active and inactive are the calls of the source. Calls follow the shape of the dose curve; as a rule, active = well fitted curve in the direction sought with a large enough effect; inconclusive = small, poorly fitted or top-dose-only effect, or another doubt; inactive = no such curve, though single readings can be large; an effect the other way counts as inactive or inconclusive.
Tests used:
UISO = experiment: qHTS assay to identify novel small-molecules to repurpose for Merkel cell carcinoma treatment (AID 1296009); details: MCC and control cell lines, CellTiter-Glo viability, 72 h; series mostly up to 46 µM; also: nearly all actives have a fitted effect of over 60% in size
Method in brief: (§1)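 Dose-response viability screen; 72 hr exposure at 37 degree celsius; CellTiter-Glo added, 10 min room temperature, luminescence read; RLUs scaled between no-cell and DMSO wells.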

C33A = experiment: Primary qHTS to identify gynecologic anti-cancer compounds using libraries of approved drugs and bioactive compounds (AID 1345084); details: Gynecologic cancer cell panel viability, ATPlite luminescence, 48 h; series mostly up to 57.5 µM; also: nearly all actives have a fitted effect of over 55% in size
Method in brief: (§2)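 48 h compound exposure at 37 C, 5% CO2; five-point qHTS. ATPlite luminescence readout of cell ATP.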

CAOV3 = experiment: as above; details: Gynecologic cancer cell panel viability, ATPlite luminescence, 48 h; series mostly up to 57.5 µM
Method in brief: as §2

CASKI = experiment: as above; details: Gynecologic cancer cell panel viability, ATPlite luminescence, 48 h; series mostly up to 57.5 µM
Method in brief: as §2

Es-2 = experiment: as above; details: Gynecologic cancer cell panel viability, ATPlite luminescence, 48 h; series mostly up to 57.5 µM
Method in brief: as §2

HeLa = experiment: as above; details: Gynecologic cancer cell panel viability, ATPlite luminescence, 48 h; series mostly up to 57.5 µM
Method in brief: as §2

Hek293T = experiment: as above; details: Gynecologic cancer cell panel viability, ATPlite luminescence, 48 h, control line for the selectivity index; series mostly up to 57.5 µM
Method in brief: as §2

WaGa = experiment: qHTS assay to identify novel small-molecules to repurpose for Merkel cell carcinoma treatment (AID 1296009); details: MCC and control cell lines, CellTiter-Glo viability, 72 h; series mostly up to 46 µM; also: nearly all actives have a fitted effect of over 60% in size
Method in brief: as §1

JEG-3 = experiment: Primary qHTS to identify gynecologic anti-cancer compounds using libraries of approved drugs and bioactive compounds (AID 1345084); details: Gynecologic cancer cell panel viability, ATPlite luminescence, 48 h; series mostly up to 57.5 µM; also: nearly all actives have a fitted effect of over 55% in size
Method in brief: as §2

OV90 = experiment: as above; details: Gynecologic cancer cell panel viability, ATPlite luminescence, 48 h; series mostly up to 57.5 µM
Method in brief: as §2
Potency is read from the fitted curve at half-maximal effect.

Row | Compound | Potency (UISO) | Potency (C33A) | Potency (CAOV3) | Potency (CASKI) | Potency (Es-2) | Potency (HeLa) | Potency (Hek293T) | Potency (WaGa) | Potency (JEG-3) | Potency (OV90)
1 | CN1CCc2cc(Cl)c(O)cc2[C@H]2c3ccccc3CC[C@@H]21 | inactive | inactive | inactive | inactive | inactive | inactive | inactive | – | – | –
2 | CCCCCCCCCCCC[N+](C)(C)CCOc1ccccc1 | 9.44 µM (active) | – | – | – | 31.6 µM (active) | 31.6 µM (active) | – | 4.22 µM (active) | inactive | –
3 | COc1ccc2c3c1O[C@H]1[C@@H](O)C=C[C@H]4[C@@H](C2)N(C)CC[C@@]341 | 15 µM (active) | – | – | 31.6 µM (active) | – | – | – | 5.34 µM (active) | – | –
4 | C[C@@H]1O[C@@H](O[C@@H]2C=C3CC[C@@H]4[C@H](CC[C@]5(C)[C@@H](c6ccc(=O)oc6)CC[C@]45O)[C@@]3(C)CC2)[C@H](O)[C@H](O)[C@H]1O | 0.0038 µM (active) | – | – | – | – | – | – | 0.0027 µM (active) | inactive | –
5 | O=C1NCN(c2ccccc2)C12CCN(CCCOc1ccc(F)cc1)CC2 | inactive | inactive | inactive | inactive | inactive | inactive | – | inactive | inactive | inactive
6 | CC1COC2(c3ccccc3Cl)c3cc(Cl)ccc3NC(=O)CN12 (stereo not given) | inactive | inactive | inactive | inactive | inactive | inactive | inactive | – | inactive | –
7 | Oc1ccc([C@H]2CNCc3c2ccc(O)c3O)cc1O | inactive | inactive | inactive | inactive | inactive | inactive | inactive | – | inactive | inactive
8 | COP(=O)(OC)OC=C(Cl)Cl | inactive | inactive | inactive | inactive | inactive | inactive | inactive | inactive | inactive | inactive
9 | CC[n+]1c(-c2ccccc2)c2cc(N)ccc2c2ccc(N)cc21 | 7.5 µM (active) | 1.12 µM (active) | 12.6 µM (active) | 20 µM (active) | – | – | – | 0.75 µM (active) | – | 14.1 µM (active)
10 | COc1cc(C[C@@H](C)N)c(OC)cc1C | inactive | – | inactive | inactive | inactive | inactive | inactive | inactive | inactive | –
11 | Sc1ccccc1Cl | inactive | inactive | inactive | inactive | inactive | inactive | inactive | inactive | inactive | inactive
12 | C[C@H](N)[C@H](O)c1ccc(O)c(O)c1 | inactive | inactive | – | inactive | – | – | – | inactive | inactive | –
13 | COP(=S)(OC)Oc1ccc(Sc2ccc(OP(=S)(OC)OC)cc2)cc1 | inactive | inactive | inactive | inactive | inactive | inactive | – | inactive | inactive | inactive
14 | C[C@]12CC[C@H]3[C@@H](CCC4=CC(=O)CC[C@@]43C)[C@@H]1CC[C@@H]2C(=O)O | inactive | inactive | inactive | inactive | inactive | – | inactive | inactive | inactive | inactive
15 | CN1CCC(N(Cc2ccccc2)c2ccccc2)CC1 | inactive | inactive | inactive | inactive | inactive | inactive | inactive | – | inactive | –
16 | CC(C)[N+](C)(CCC(C(N)=O)(c1ccccc1)c1ccccc1)C(C)C | inactive | – | inactive | inactive | inactive | inactive | inactive | 23.7 µM (active) | inactive | –
17 | CN(C)C(=S)SSC(=S)N(C)C | 0.211 µM (active) | 1.26 µM (active) | 11.2 µM (active) | inactive | – | inactive | – | 0.668 µM (active) | – | –
18 | COc1cc(C[C@@H](C)N)c(OC)cc1Br | inactive | inactive | inactive | – | inactive | inactive | inactive | inactive | inactive | –
19 | CCC(=O)OC1(c2ccccc2)CCN(C)CC1 | inactive | inactive | – | inactive | inactive | inactive | inactive | inactive | inactive | inactive
20 | O=c1[nH]c2cc(Cl)ccc2n1C1CCNCC1 | inactive | inactive | inactive | – | inactive | inactive | inactive | inactive | inactive | inactive
21 | O=C(N[C@@H]1N=C(c2ccccc2F)c2cccc3c2N(CC3)C1=O)c1cc2ccccc2[nH]1 | 2.99 µM (active) | – | – | – | – | 12.6 µM (active) | – | inactive | – | –
22 | CC1N=C(N)OC1c1ccccc1 (stereo not given) | inactive | inactive | inactive | inactive | inactive | inactive | inactive | – | inactive | –
23 | CN1C(=O)[C@@H](NC(=O)c2cc3ccccc3[nH]2)N=C(c2ccccc2)c2ccccc21 | – | inactive | – | – | – | inactive | inactive | inactive | inactive | –
